Measurements: PubChem BioAssay (NCATS)
Results filed as inconclusive are left out. Where a call stands in place of a potency, no number is given. Activity calls are given as the source filed them. Calls follow the shape of the dose curve; as a rule, active = well fitted inhibition curve with a large enough effect; inconclusive = small, poorly fitted or top-dose-only effect; inactive = no such curve, though single readings can be large or run the other way.

Tests used:
[1] = system: Zika virus NS2B-NS3 protease (unlinked complex); experiment: Primary screen GU Rhodamine qHTS for Zika virus inhibitors: Unlinked NS2B-NS3 protease assay (AID 1347159); also: nearly all actives have a fitted effect of over 60% in size
How it was run: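 Percent inhibition derives from the 15-min fluorescence change (ex 480, em 540 nm), normalized to no-enzyme and no-inhibitor wells. Reactions contained 25 nM NS2B-NS3 complex and 1.5 microM substrate in 10 mM Tris-HCl pH 8.0.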

[2] = system: Zika virus NS2B-NS3 protease (linked construct); experiment: Primary screen NINDS Rhodamine qHTS for Zika virus inhibitors (AID 1347160); also: nearly all actives have a fitted effect of over 55% in size
How it was run: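 In 10 mM Tris-HCl pH 8.0 containing 0.01% Tween 20, linked NS2B-NS3 protease (25 nM final) is exposed to test compounds for 15 min. Cleavage of 1.5 microM Rhodamine110 substrate is tracked by fluorescence over 15 min.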
Potency is read from the fitted curve at half-maximal effect.

CCOC(=O)[C@H]1O[C@@H]1C(=O)N[C@@H](CC(C)C)C(=O)NCCC(C)C
Potency [1]: inactive | Potency [2]: inactive

CCC(CCO[C@@H]1O[C@H](CO[C@H]2OC[C@](O)(CO)[C@H]2O)[C@@H](O)[C@H](O)[C@H]1O)C(C)(C)O (stereo partly drawn)
Potency [1]: inactive | Potency [2]: inactive

C=C1C2(CCC(=O)OC2(C)C)CC(OC(=O)/C(C)=C/C)C2(C)C13OC14C(=O)OC(C)(C(=O)C12C(=O)OC4C)C3OC(C)=O (stereo not drawn)
Potency [1]: inactive | Potency [2]: inactive

CC(=O)NCCCCn1c2c(c3ccccc31)C(=O)NCC2
Potency [1]: inactive | Potency [2]: inactive

CC1CC(=O)C2=C(O1)OC1(C)CCC3C(C)(C)C=CC(=O)C3(C)C1C2 (stereo not drawn)
Potency [1]: 28.2 µM (active) | Potency [2]: 12.6 µM (active)

CC1CCC2C(C)(C)C(O)CCC2(C)C12Cc1c(O)cc3c(c1O2)CN(C(CCC(N)=O)C(=O)O)C3=O (stereo not drawn)
Potency [1]: inactive | Potency [2]: inactive

COc1ccc(/C=C/C(=O)O[C@@H]2[C@@H](OC(C)=O)[C@@H](OC(C)=O)[C@H](O[C@H]3[C@@H]4C=CO[C@@H](O[C@@H]5O[C@H](CO)[C@@H](O)[C@H](O)[C@H]5O)[C@@H]4[C@@]4(CO)O[C@@H]34)O[C@H]2C)cc1O
Potency [1]: inactive | Potency [2]: inactive

COc1c2c(c(C)c3c1C(=O)OC3)O[C@@]1(C)C[C@@H](O)[C@]34O[C@](OC)(CC[C@]3(C)[C@H]1C2)OC4(C)C
Potency [1]: inactive | Potency [2]: inactive

COc1cc([C@H]2OC[C@]3(OC(C)=O)[C@@H](c4ccc(O[C@@H]5O[C@H](CO)[C@@H](O)[C@H](O)[C@H]5O)c(OC)c4)OC[C@H]23)ccc1O
Potency [1]: inactive | Potency [2]: inactive
